TTR transcr act: TTR transcription activators in neuroblastoma reporter cells, primary screen, cell-based, luminescence, SH-SY5Y, TTR promoter Gaussia luciferase. 92,000 compounds, 1.3% hits. 100% = recombinant luciferase protein wells. activation, % at 16.7 µM;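 active = activation above the mean of all tested compounds plus 3 SD, cut at about 9.5% in these data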;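 note: cells exposed to compounds for one day before reading; 0% = median of all test compound wells on the plate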
TTR inh HuH7: TTR promoter reporter inhibitors in hepatoma cells, counter-screen for TTR transcription activator project, cell-based, luminescence, HuH7 hepatoma. AID 1117279, 2014. shares compounds with TTR transcr act. HuH7 TTR promoter-Gaussia luciferase reporter. inhibition, % at 16.7 µM. 1,100 compounds, 4% hits;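 active = average inhibition above the solvent-only control wells' mean plus 3 SD, cut at about 15% in these data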;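 note: 0% = cells with DMSO only and 100% = cells with inhibitor control FD; inhibitors lower well luminescence so higher value means more inhibition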
TTR up confirm: TTR transcription activators, retest, confirmation, cell-based, luminescence, SH-SY5Y, triplicate. 1,100 tested, under 10 active. SHSY5Y TTR promoter Gaussia luciferase; 100% = purified Lucia enzyme wells, no cells. shares compounds with TTR transcr act. activation, % at 16.7 µM;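 active = mean activation above a set limit taken from the earlier primary screen, cut at about 11% in these data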;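 note: 0% = DMSO-treated cells and 100% = recombinant Lucia luciferase without cells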
Numbers without * were called inactive. The sample as a whole holds a higher share of hits than the screen did.

For Cc1ccccc1CC(=O)N1CCCC(CCC(=O)N2CCN(c3ccccn3)CC2)C1 (configuration not stated) the results were TTR transcr act 11*, TTR inh HuH7 -1 and TTR up confirm 0.
CSc1ncccc1C(=O)OCc1c(F)cccc1Cl was read as TTR transcr act 0.
CCOC(=O)[C@@H]1[C@H]2COc3ccc(Br)cc3[C@@H]2N2C(=O)N(c3ccc(Cl)cc3)C(=O)[C@@]12C was read as TTR transcr act 0.
`COc1ccc(/C=N/NC(=O)C(N)=O)c(OC)c1OC` gave TTR transcr act 13*, TTR inh HuH7 -4 and TTR up confirm 0.
Screening CCOc1ccc(S(=O)(=O)N2CCN(Cc3ccc4c(c3)OCO4)CC2)cc1OCC returned TTR transcr act -2.
Screening CCN(C(=O)CSc1nnc(-c2ccc(F)cc2)c2ccccc12)C1CCS(=O)(=O)C1 (configuration not stated) returned TTR transcr act -1.
For CCN1CCN(c2nc3sc4c(c3c3ncnn23)CC(C)CC4)CC1 (configuration not stated) the results were TTR transcr act 11*, TTR inh HuH7 -31 and TTR up confirm 0.
`COC(=O)[C@@]12CCCCC3=C1N(CCC3)C(=O)[C@H]2CC(=O)NCCC(C)C` gave TTR transcr act 0.
For O=C(CN1CCNCC1)NCCSc1ccc(Cl)cc1 the results were TTR transcr act 2.
Screening CCCN=C(C)C1=C(O)c2ccccc2C1=O returned TTR transcr act 2.
Screening O=C(N1CCCC1)n1ncc(-c2ccc(-c3ccccc3)cc2)n1 returned TTR transcr act -1.
For COc1cc2cc(CN(CCO)C(=O)c3cccs3)c(=O)[nH]c2cc1OC the results were TTR transcr act 33*, TTR inh HuH7 -11 and TTR up confirm 0.
For COc1ccc2[nH]c3c(c2c1)CCN[C@]31C(=O)N(C)c2ccc(Br)cc21 the results were TTR transcr act 0.
For Cc1ccc(-c2csc(C(O)c3ccc(F)cc3)n2)cc1C (configuration not stated) the results were TTR transcr act 1.
For CCCn1c(C(C)Nc2nc(-c3ccc(OC)cc3)cs2)nc2ccccc21 (configuration not stated) the results were TTR transcr act 7.
C[C@@H]1CN([C@@H](C)CO)C(=O)CCCn2cc(nn2)CO[C@H]1CN(C)C(=O)C1CC1 was read as TTR transcr act 1.
Screening COc1ccc(C(O)c2nc(-c3cccc(F)c3)cs2)cc1 (configuration not stated) returned TTR transcr act -1.
CCOC(=O)[C@]12CCCC=C1N(CCCOC)C(=O)[C@@H]2CC(=O)NCc1cccc2ccccc12 was read as TTR transcr act 1.
`O=S(=O)(Nc1nccs1)c1cnc(Cl)c(Br)c1` gave TTR transcr act 1.
For CCn1c(=O)cc(OCC(=O)NCCc2ccc(OC)c(OC)c2)c2ccccc21 the results were TTR transcr act 1.
CC(=O)c1cccc(NC(=O)COC(=O)c2n[nH]c3ccccc23)c1 was read as TTR transcr act 3.
For CC(/C=N\NC(=O)Cn1cncn1)=C/c1ccc(C(C)C)cc1 the results were TTR transcr act 0.
For Cc1cccc(Cl)c1-n1nnnc1C1(C)CSCC(=O)N1Cc1ccc(F)cc1 (configuration not stated) the results were TTR transcr act 2.
Cc1ccc(NC(=O)CN(C)C(=O)COc2c(Cl)cc(Cl)c3ccc(C)nc23)cc1 was read as TTR transcr act 13*, TTR inh HuH7 -42 and TTR up confirm 0.
COC(=O)[C@]12C[C@H](CC(=O)NCC3CCCCC3)C(=O)N(CCc3ccc(OC)c(OC)c3)C1=C[C@H](C(C)C)O[C@@H]2C1CC1 was read as TTR transcr act 3.
For C=CCN1[C@@H](C)[C@H](c2ccccc2)Oc2cccc(NCCc3ccccc3)c2S1(=O)=O the results were TTR transcr act -1.
`Cc1ccc(C(=O)Nc2ccc(N3CCN(C)CC3)cc2)cc1C` gave TTR transcr act 0.
`O=C(Nc1ccc(Br)cc1)OCCN1CCCC12CCC(c1ccccc1)CC2` (configuration not stated) gave TTR transcr act -1.
NC(=O)CC(NC(=O)Cc1ccc(Br)cc1)c1ccc(NC2CCCC2)c([N+](=O)[O-])c1 (configuration not stated) was read as TTR transcr act 2.
COC(=O)c1ccc(NC(=O)CCN2CCCCC2)cc1 was read as TTR transcr act 10*, TTR inh HuH7 -3 and TTR up confirm -1.
Screening O=C(CCCOc1ccccc1)N1CCN(S(=O)(=O)c2cccs2)CC1 returned TTR transcr act 27*, TTR inh HuH7 -10 and TTR up confirm 4.
CC1CCc2c(sc3ncnc(N4CCOCC4)c23)C1 (configuration not stated) was read as TTR transcr act -1.
Screening COC[C@@H]1CCCN1c1ccc2c(c1)O[C@@H]1CCN(C1)S2(=O)=O returned TTR transcr act 1.
Screening COc1cc(CO)ccc1OCC(=O)N1CCc2ccccc21 returned TTR transcr act -2.
COc1cccc(Cn2ncc3c4sc(S(C)=O)cc4n(C)c3c2=O)c1 (configuration not stated) was read as TTR transcr act 5.
For S=C(NC1CCCC1)N1CCN(c2ccccn2)CC1 the results were TTR transcr act 4.
For Cc1cccc(NC(c2ccc(O)cc2)c2ccc3ccc(C)nc3c2O)n1 (configuration not stated) the results were TTR transcr act 15*, TTR inh HuH7 20* and TTR up confirm 0.
COc1ccc([C@@H](C)NC(=O)c2ccc3oc(C(C)C)nc3c2)cc1 was read as TTR transcr act -2.
Screening COC(=O)c1cc2ccc(OC)cc2c2cc(OC)c(OC)cc12 returned TTR transcr act -2.
Screening CCOC(=O)C1=C(c2ccccc2)OC(N)=C(C#N)C1C1CCCCC1 (configuration not stated) returned TTR transcr act -2.
Screening CCCCCn1nnnc1C1(C)CN(S(C)(=O)=O)CC(=O)N1Cc1ccco1 (configuration not stated) returned TTR transcr act 0.
`O=C(Cc1ccc(Nc2nc3ccc(Br)cc3[nH]2)cc1)NCCc1cccs1` gave TTR transcr act -5.
Screening O=[N+]([O-])c1ccc(C2=NN(CCO)C(=Nc3ccc(OC(F)(F)F)cc3)SC2)cc1 returned TTR transcr act -2.
For CC(=C/c1ccc(C(C)C)cc1)/C=N/NC(=O)c1ccncc1 the results were TTR transcr act 10*, TTR inh HuH7 -4 and TTR up confirm 0.
`O=C(NCc1ccco1)c1cc2n(n1)C(C(F)(F)F)CC(c1ccc(Cl)c(Cl)c1)N2` (configuration not stated) gave TTR transcr act -1.
`COc1ccc(/C=N\NC(=O)CCc2c(C)n[nH]c2C)c(OC)c1OC` gave TTR transcr act -1.
`C=CCN1C(=O)[C@H](CC(=O)NCc2cccs2)[C@@]2(C(=O)OCC)CCCC=C12` gave TTR transcr act 2.
`COc1ccc(/C=C2\N=C(c3ccccc3Cl)NC2=O)cc1` gave TTR transcr act -2.
Screening O=C(c1ccco1)N1CCN(C(=O)C2CC2)CC1 returned TTR transcr act -1.
Screening CCC1(C)Cc2sc3c(=O)[nH]c(=S)[nH]c3c2CO1 (configuration not stated) returned TTR transcr act 18*, TTR inh HuH7 -10 and TTR up confirm 0.

Compound activity as filed in PubChem BioAssay.
